Here are results for seven molecules from PubChem BioAssay (NCATS).

Records with an inconclusive call do not appear. Calls of active or inactive are those of the source. Unless noted, calls follow the shape of the dose curve; as a rule, active = well fitted curve in the direction sought with a large enough effect; inconclusive = small, poorly fitted or top-dose-only effect, or another doubt; inactive = no such curve, though single readings can be large; an effect the other way counts as inactive or inconclusive. Some results are limits rather than exact numbers.

Test [1] in a line: AP1 Signaling Pathway (AID 357; active = well fitted curve in either direction with a large enough effect, not every such curve was filed as active;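 also: ME-180 reporter cells stimulated with EGF at its EC50 level; % is scaled to controls: 0 for no effect and ±100 for the full control effect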). As to conditions: ME-180 (cervical carcinoma) AP-1-bla reporter, EGF-induced, beta-lactamase ratio, 5 h; at 38 µM (top of the series). The method in brief: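 Beta-lactamase reporter under AP-1 response element, ME-180 background. Stimulus: EC50 EGF. Compound exposure 5 h, 37 °C. Detection: CCF4, 2.5 h RT, 460/530 nm. Values: AC50 from titration.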
The target in test [2] is Cytochrome P450 1A2 (Homo sapiens) (UniProt P05177). Briefly: p450-cyp1a2 (AID 410; calls by dose curve; also: potency is read from the fitted curve at half-maximal effect;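 as to activity change, negative = inhibition: -100% = full effect of reference inhibitor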). Summed up:
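Read-out is luminescence from luciferin produced by CYP1A2 demethylation of Luciferin-ME (100uM, at Km). Detection reagent stopped the 60 min NADPH-dependent reaction; signals were normalized to 57 uM furafylline.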

Test [3] deals with Glucocorticoid receptor (Homo sapiens) (UniProt P04150). The test can be described thus: GR-GFP Redistribution (AID 450;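 active = compounds whose dose series gives a full or clear partial fitted curve of increased nuclear translocation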; also: potency is read from the fitted curve at half-maximal effect). As to conditions: U2OS GR-GFP nuclear translocation, laser cytometry, 2 h.
Sequence of Glucocorticoid receptor (Homo sapiens) (P04150 whole entry, looked up): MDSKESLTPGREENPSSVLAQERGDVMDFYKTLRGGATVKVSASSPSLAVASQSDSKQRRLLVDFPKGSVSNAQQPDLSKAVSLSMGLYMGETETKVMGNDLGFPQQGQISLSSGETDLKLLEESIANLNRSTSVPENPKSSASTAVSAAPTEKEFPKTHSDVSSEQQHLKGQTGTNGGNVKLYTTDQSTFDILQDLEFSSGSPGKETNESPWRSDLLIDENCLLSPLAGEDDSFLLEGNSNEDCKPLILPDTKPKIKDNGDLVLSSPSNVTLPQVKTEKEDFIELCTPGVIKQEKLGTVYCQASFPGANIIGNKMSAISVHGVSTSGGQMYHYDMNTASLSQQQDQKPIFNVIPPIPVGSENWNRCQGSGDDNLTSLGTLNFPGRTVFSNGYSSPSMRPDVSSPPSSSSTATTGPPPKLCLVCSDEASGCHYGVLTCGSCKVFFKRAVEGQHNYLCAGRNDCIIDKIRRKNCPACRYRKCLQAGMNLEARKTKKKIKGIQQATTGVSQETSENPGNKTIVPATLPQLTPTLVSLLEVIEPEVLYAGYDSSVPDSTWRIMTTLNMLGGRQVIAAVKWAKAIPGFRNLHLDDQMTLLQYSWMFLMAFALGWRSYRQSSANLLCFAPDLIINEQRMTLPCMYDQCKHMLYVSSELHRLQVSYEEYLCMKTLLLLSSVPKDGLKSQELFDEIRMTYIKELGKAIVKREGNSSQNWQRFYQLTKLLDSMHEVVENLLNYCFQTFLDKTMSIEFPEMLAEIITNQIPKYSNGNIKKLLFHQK
Test [4] shares this target. Briefly: GR-EFC Redistribution (AID 451; calls by dose curve; also: potency is read from the fitted curve at half-maximal effect). As to conditions: CHO-K1 GR-EFC translocation, beta-gal luminescence, 2 h. The method in brief:
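CHO-K1 cells stably expressing nuclear-localized β-gal enzyme acceptor and GR fused C-terminally to the enzyme donor fragment; ligand-driven nuclear translocation restores β-gal by complementation. Compounds titrated up to 46 uM final, 2 h at 37 °C; luminescence read.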

For test [5], the target named is Mitogen-activated protein kinase 10 (Mus musculus) (UniProt Q61831). The test can be described thus: JNK3 AlphaScreen Assay (AID 530; active = well fitted curve in either direction with a large enough effect, not every such curve was filed as active;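 also: kinase came from lysate of stimulated human HepG2 cells; signal reports phosphorylation of biotinylated GST-cJun 1-79 at Ser73 with 10 µM ATP; % is scaled to controls: 0 for no effect and ±100 for the full control effect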). Summed up:
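Biotinylated GST-cJun(1-79) served as substrate for JNK3 in HepG2 lysates stimulated with IL-1beta and TNF-alpha. ATP was 10 uM final, pH 7.6. Ser73 phosphorylation was quantified by AlphaScreen (680 nm excitation).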

Test [6] deals with 3',5'-cyclic-AMP phosphodiesterase 4B (Homo sapiens) (UniProt Q07343). The test can be described thus: qHTS Assay for Inhibitors of PDE-IV (AID 607; active = well fitted activation curve with a large enough effect in the main read-out, with a control signal flat, not every such curve was filed as active; also: % of control where 0% means no effect). Summed up:
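HEK293 ACTOne cells with CNG channel (1000/well), endogenous PDE4; membrane potential dye, compounds up to 22.9 uM final. Fluorescence Ex 535/Em 590; RO 20-1724 (100 uM final) as reference.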
In general terms: Quantitative high-throughput screening tests each substance at several concentrations.

A short description of test [7]: qHTS Assay for Identification of Small Molecule Agonists for Thrombopoietin (TPO) Signaling Pathway (AID 917). Also: % is scaled to controls: 0 for no effect and ±100 for the full control effect. Summed up: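 Human TPO receptor–transfected Ba/F3 cells (murine, IL-3-dependent) in IL-3-deficient medium; compounds plus TPO at EC50, 26 pM final; 24 hrs, 37 C; GpIIb-luciferase luminescence after 10 min RT detection.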
Test [8] concerns the target Pyruvate kinase (Leishmania mexicana) (UniProt Q27686). The test can be described thus: qHTS Validation Assay for Inhibitors of Leishmania Mexicana Pyruvate Kinase (AID 945).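 Also: 0% = DMSO only neutral control wells.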 The method in brief:
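Read-out: luminescence from PKLight stop/detection reagent, data normalized to DMSO. Reaction: 0.2 nM E451W LmPYK, 0.5 mM PEP, 0.1 mM ADP, pH 7.2, 1 h room temperature.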

The target of test [9] is Pyruvate kinase PKM (Homo sapiens) (UniProt P14618). The test can be described thus: qHTS Assay for Activators of Human Muscle Pyruvate Kinase (AID 954; active = well fitted curve in the direction sought with a large enough effect, not every such curve was filed as active;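 also: 0% = uninhibited enzyme and -100% = no enzyme or full thiadiazolimine inhibition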). Summed up:
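Compound pinned into substrate mix (0.5 mM PEP, 0.1 mM ADP), then 0.1 nM PKM2 added; 1 h, RT. Stop/detection luciferase reagent added, luminescence read. Normalized to no-inhibition and no-enzyme or reference-inhibitor controls.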

For test [10], the target named is alpha-glucosidase (Oryza sativa, rice) (UniProt Q653V4). The test can be described thus: Counterscreen for Glucocerebrosidase Inhibitors: qHTS Assay for Rice alpha-Glucosidase at pH 5.0 (AID 997).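 Also: 0% = full activity with enzyme and -100% = basal without enzyme.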 Summed up:
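Endpoint fluorogenic assay at pH 5.0: compounds (0.7 nM to 77 uM) titrated against 4 nM rice enzyme and 400 uM 4-MU-alpha-glucoside for 20 min at room temperature; NaOH/glycine stop, read ex 365/em 440 nm, Hill-fitted AC50.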
Background: Counterscreens check selectivity or assay interference.

A short description of test [11]: qHTS Assay for Lipid Storage Modulators (AID 1519; calls by dose curve). As to conditions: Drosophila S3 cells, BODIPY lipid droplet/cell ratio, laser cytometry, cells loaded with oleic acid; for activity change, negative = inhibition: at 57.5 µM (top of the series). Summed up:
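Cells seeded at 5,000 per well were treated with compounds over a concentration series and loaded with oleic acid (400 uM, as added). Lipid droplet fluorescence (488 nm excitation, 500-530 nm channel) was read by laser-scanning cytometry and normalized to 20 uM Triacsin C.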

Test [12] addresses DNA dC->dU-editing enzyme APOBEC-3G (Homo sapiens) (UniProt Q9HC16). The test can be described thus: qHTS for inhibitors of Vif-A3G interactions: Validation (AID 588379). Also: 0% is about no effect. Summed up: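 Yellow fluorescence (Ex 488, Em 500-530) of Vif-coexpressing HeLa A3G-eYFP cells, scanned by Acumen cytometer, reports blocked A3G degradation. Cells plated at 700/well overnight at 37 deg C before compound addition, then a further overnight compound incubation at 37 deg C.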

Test [13] concerns Zika virus NS2B-NS3 protease. The test can be described thus: Primary screen GU AMC qHTS for Zika virus inhibitors (AID 1347154).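 Also: 0% = no-inhibitor control and -100% = no-enzyme control; nearly all actives have a fitted effect of over 70% in size.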 The method in brief: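 Unlinked Zika NS2B hydrophilic domain/NS3 protease domain noncovalent complex (25 nM final) in 10 mM Tris-HCl pH 8.0, 0.01% Tween 20, with AMC peptide substrate. Fluorescence (ex 340, em 450 nm) change over 15 min, room temperature; percent inhibition fitted to 4-parameter Hill equation.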

Test [14] in a line: Primary qHTS for small molecule stabilizers of the endoplasmic reticulum resident proteome: Secreted ER Calcium Modulated Protein (SERCaMP) assay (AID 1508630). Also: % is scaled to controls: 0 for no effect and ±100 for the full control effect. Summed up: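 The SH-SY5Y reporter protocol was run at 3 concentrations up to 38.3 uM (primary) or 11 concentrations (follow-up): 16 h compound, 100 nM thapsigargin for 4 h, then extracellular luciferase luminescence.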

In test [15] the target is Ubiquitin carboxyl-terminal hydrolase 1 (Homo sapiens) (UniProt O94782). Briefly: Inhibitors of USP1/UAF1: Pilot qHTS (AID 504865).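 Also: rhodamine fluorescence freed from ubiquitin-rhodamine substrate followed over time; top concentration of the series differs between compounds; % is scaled to controls: 0 for no effect and ±100 for the full control effect; nearly all actives have a fitted effect of over 35% in size.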 Summed up: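 Enzyme-free wells gave the negative control, while test wells held 1nM USP1/UAF1 preincubated with compound for 15 min at room temperature. Ub-Rho at 150nM final started the reaction, and fluorescence at 480/540 nm was recorded kinetically.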
Sequence of Ubiquitin carboxyl-terminal hydrolase 1 (Homo sapiens) (O94782 whole entry, looked up): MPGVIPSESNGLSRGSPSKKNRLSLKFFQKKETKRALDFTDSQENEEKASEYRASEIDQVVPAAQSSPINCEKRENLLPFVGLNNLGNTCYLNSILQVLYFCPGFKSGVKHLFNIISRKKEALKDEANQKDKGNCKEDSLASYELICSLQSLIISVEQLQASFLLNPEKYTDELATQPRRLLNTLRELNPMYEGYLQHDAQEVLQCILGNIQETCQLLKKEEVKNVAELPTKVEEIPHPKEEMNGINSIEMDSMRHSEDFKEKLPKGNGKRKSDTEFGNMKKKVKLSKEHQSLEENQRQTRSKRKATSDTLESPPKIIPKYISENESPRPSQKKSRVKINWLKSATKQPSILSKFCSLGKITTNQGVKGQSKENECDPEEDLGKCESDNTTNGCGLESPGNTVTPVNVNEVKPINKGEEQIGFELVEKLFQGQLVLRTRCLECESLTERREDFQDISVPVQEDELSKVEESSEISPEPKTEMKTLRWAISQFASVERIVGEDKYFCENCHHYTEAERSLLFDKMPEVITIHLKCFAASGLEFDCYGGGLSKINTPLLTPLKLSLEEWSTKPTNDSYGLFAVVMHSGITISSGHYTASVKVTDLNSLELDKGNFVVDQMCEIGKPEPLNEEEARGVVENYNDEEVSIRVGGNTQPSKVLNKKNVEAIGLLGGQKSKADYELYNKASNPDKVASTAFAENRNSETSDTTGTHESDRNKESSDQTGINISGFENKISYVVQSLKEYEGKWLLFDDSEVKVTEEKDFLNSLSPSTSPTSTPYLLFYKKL

For test [16], the target named is Cytochrome P450 2D6 (Homo sapiens) (UniProt P10635). Briefly: qHTS Assay for Inhibitors and Substrates of Cytochrome P450 2D6 (AID 891). Also: potency is read from the fitted curve at half-maximal effect; nearly all actives have a fitted effect of over 60% in size. Summed up: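 Luminescent read-out of luciferin formed by 5 nM human CYP2D6 demethylating 30 uM Luciferin-ME EGE (Km level) over 60 min at room temperature after NADPH regeneration addition. Data normalized to full inhibition by 1.43 uM quinidine.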
Sequence of Cytochrome P450 2D6 (Homo sapiens) (P10635 whole entry, looked up): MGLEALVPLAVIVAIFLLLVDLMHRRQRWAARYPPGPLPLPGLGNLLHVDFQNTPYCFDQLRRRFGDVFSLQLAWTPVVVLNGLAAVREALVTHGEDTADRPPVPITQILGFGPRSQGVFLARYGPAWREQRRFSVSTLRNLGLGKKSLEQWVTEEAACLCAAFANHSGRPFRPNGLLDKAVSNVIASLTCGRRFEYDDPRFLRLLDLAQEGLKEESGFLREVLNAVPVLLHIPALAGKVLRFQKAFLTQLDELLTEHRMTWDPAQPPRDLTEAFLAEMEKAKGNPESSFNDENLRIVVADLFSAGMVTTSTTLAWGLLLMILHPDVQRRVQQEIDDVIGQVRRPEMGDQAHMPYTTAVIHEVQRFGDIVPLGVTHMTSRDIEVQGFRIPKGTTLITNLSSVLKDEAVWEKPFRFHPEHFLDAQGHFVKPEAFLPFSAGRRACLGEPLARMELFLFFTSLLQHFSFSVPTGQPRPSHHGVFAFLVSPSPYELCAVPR

Where [17] appears, read: measured here: cell count channel max response.
Setting [18] is: measured here: lipid channel max response.

Sequence of DNA dC->dU-editing enzyme APOBEC-3G (Homo sapiens) (Q9HC16 whole entry, looked up): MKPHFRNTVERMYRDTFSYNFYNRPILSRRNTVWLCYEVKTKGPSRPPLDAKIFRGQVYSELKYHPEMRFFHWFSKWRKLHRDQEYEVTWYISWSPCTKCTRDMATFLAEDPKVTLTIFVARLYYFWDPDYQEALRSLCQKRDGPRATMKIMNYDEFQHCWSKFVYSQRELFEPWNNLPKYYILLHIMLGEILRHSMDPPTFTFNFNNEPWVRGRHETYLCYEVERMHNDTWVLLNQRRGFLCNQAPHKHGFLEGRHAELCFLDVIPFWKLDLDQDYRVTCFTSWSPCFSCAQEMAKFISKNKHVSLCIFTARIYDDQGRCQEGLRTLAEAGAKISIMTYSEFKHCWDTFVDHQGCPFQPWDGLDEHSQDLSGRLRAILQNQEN
Sequence of Cytochrome P450 1A2 (Homo sapiens) (P05177 whole entry, looked up): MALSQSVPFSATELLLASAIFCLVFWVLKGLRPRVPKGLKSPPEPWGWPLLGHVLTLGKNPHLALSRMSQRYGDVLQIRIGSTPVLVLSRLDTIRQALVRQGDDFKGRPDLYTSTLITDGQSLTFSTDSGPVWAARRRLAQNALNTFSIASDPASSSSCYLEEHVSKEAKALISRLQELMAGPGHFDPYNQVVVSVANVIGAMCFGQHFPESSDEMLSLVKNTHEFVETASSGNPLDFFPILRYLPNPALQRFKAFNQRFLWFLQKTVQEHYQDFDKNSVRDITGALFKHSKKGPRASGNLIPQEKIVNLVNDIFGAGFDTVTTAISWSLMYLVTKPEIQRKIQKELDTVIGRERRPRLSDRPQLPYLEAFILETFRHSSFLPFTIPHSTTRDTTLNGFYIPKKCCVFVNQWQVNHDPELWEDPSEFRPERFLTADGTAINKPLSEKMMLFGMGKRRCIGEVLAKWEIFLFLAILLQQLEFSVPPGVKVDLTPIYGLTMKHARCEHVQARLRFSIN
Sequence of 3',5'-cyclic-AMP phosphodiesterase 4B (Homo sapiens) (Q07343 whole entry, looked up): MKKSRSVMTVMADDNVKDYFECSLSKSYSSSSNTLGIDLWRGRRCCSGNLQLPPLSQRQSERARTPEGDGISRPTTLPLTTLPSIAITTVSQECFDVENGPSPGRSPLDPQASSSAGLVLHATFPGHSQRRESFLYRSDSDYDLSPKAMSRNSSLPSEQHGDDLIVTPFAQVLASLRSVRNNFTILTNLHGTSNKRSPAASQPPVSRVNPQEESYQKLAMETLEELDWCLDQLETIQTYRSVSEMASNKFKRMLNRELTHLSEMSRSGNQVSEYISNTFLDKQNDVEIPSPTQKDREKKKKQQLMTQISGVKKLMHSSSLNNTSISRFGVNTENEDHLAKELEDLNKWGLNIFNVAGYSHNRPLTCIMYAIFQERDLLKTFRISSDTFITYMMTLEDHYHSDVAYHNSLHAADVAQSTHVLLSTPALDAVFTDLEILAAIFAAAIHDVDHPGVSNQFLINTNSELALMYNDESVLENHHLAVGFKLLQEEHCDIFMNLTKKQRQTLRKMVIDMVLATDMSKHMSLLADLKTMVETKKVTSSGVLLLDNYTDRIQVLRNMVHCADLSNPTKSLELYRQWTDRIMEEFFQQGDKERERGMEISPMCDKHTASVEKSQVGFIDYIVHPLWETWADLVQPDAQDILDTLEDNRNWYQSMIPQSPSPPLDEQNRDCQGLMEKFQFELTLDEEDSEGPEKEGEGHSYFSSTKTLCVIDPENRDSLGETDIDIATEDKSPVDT
Sequence of Pyruvate kinase PKM (Homo sapiens) (P14618 whole entry, looked up): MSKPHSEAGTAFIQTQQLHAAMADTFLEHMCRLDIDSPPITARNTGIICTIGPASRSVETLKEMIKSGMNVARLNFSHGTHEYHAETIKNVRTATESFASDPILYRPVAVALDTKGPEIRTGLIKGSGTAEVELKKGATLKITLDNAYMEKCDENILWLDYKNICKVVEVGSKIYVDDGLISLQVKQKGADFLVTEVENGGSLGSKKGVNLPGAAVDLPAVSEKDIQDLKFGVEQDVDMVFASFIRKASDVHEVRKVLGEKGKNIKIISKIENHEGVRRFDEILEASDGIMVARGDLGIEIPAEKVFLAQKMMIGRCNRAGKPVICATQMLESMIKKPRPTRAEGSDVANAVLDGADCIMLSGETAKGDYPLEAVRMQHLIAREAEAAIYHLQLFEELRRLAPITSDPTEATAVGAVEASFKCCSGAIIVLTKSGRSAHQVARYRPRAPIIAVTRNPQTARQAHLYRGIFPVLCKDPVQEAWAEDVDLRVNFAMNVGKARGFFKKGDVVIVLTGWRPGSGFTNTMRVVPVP
Sequence of Pyruvate kinase (Leishmania mexicana) (Q27686 2-499 E452W): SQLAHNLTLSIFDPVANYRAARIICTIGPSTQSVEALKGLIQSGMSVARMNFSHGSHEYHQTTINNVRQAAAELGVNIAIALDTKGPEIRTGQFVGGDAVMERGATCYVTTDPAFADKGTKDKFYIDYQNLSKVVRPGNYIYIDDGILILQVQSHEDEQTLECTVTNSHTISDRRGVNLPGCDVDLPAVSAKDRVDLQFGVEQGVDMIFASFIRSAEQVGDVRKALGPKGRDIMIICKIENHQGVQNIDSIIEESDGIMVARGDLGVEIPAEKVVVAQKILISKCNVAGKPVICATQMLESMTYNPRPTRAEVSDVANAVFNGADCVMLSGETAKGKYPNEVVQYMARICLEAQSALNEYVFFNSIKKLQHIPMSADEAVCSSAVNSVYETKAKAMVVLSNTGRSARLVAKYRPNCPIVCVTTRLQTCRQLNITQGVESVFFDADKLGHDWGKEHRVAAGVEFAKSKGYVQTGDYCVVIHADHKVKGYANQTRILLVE

As for `CC(C)(C)NC[C@H](O)COc1cccc2[nH]c(=O)[nH]c12`, the figures for the activity change, negative = inhibition in test [1] and in test [11] were -7.21% (inactive) and -4.86% (inactive), respectively. The Potency entry in [2], in test [5], in test [6], in [7], in [8] and in [12] was “inactive” in each case. The Potency result in [13] and in [14] was “inactive” each time. Besides, the Potency in [3] and in test [4] was > 46 µM (inactive) in each case. In addition, the call in [9] and in [10] was inactive. Moreover, the max response in test [11] (setting [17]) is -1.97%; in test [11] (setting [18]) it was -5.55%.
With `CC(=O)N1CCN(C)CC1`, the Potency in test [2] was 31.6 µM (active); in test [3] it was > 46 µM (inactive); in [4], > 46 µM (inactive). Further, the Potency entry in test [5], in test [6], in test [12], in test [13] and in test [14] was “inactive” in each case. The activity change, negative = inhibition in test [11] is -3.74% (inactive). For the same molecule, the max response is -2.52% in [11] (setting [17]) and -5.67% in test [11] (setting [18]).
Regarding `COc1ccc2c(c1)CCC1[C@@H]2CCC2(C)[C@@H](NCCCCCCN3C(=O)C=CC3=O)CC[C@@H]12` (stereo partly specified), the Potency entry in test [2], in test [5], in [6], in [12], in [13] and in [14] was “inactive” each time. Further, the Potency in test [3] and in [4] was > 46 µM (inactive) in each case. Besides, in test [11], the activity change, negative = inhibition is -5.78% (inactive). Further, the values for the max response in [11] (setting [17]) and in test [11] (setting [18]) were 16.2% and 8.52%, respectively.
With `N[C@@H](Cn1cc(F)c(=O)[nH]c1=O)C(=O)O`, the Potency in [3] and in [4] was > 46 µM (inactive) each time. Also, the Potency result in [5], in test [15], in [12], in test [13] and in test [14] was “inactive” in each case. The activity change, negative = inhibition in [11] is -2.96% (inactive). The max response came to 17.5% in [11] (setting [17]) and 14.7% in [11] (setting [18]).
In the case of `N[C@H](C(=O)O)C1[C@H](C(=O)O)[C@H]1C(=O)O` (stereo partly specified), the results for the Potency in [3], in [4] and in [16] were > 46 µM (inactive), > 46 µM (inactive) and 7.94 µM (active), respectively. Further, the Potency entry in test [5], in test [6], in [15], in test [12], in test [13] and in [14] was “inactive” in each case. In [11], the activity change, negative = inhibition was 1.13% (inactive). Besides, the max response in [11] (setting [17]) is -12.3%; in test [11] (setting [18]), -12.9%.
On to `N[C@@]1(C(=O)O)CN[C@H](C(=O)O)C1`, for which the Potency in [3] and in test [4] was > 46 µM (inactive) throughout. Besides, the Potency result in [5], in test [6], in [15], in test [12], in test [13] and in test [14] was “inactive” throughout. Also, in test [11], the activity change, negative = inhibition was -1.74% (inactive). In addition, the max response in [11] (setting [17]) was 0.388%; in [11] (setting [18]) it was -1.87%.
Turning to `N[C@H](C(=O)O)c1cccc(O)c1`, the Potency in [3] and in [4] was > 46 µM (inactive) each time. Moreover, the Potency result in [5], in test [15], in test [12], in [13] and in [14] was “inactive” throughout. Moreover, the activity change, negative = inhibition in test [11] was 7.87% (inactive). The values for the max response in [11] (setting [17]) and in [11] (setting [18]) were 12.7% and 24.7%, respectively.
